# Reference: PubChem BioAssay AID743397 (Broad Institute, 2014)
# Out of some 340,000 compounds screened, about 330 (0.097%) were called active.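 How the source made its calls: active means mean replicate inhibition of at least 30% and at least 1% of replicates passing that level; inconclusive means only one of the two criteria is met; inactive means neither criterion is met.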 This excerpt belongs to a sample that is enriched for actives.
# Tested on: Voltage-dependent L-type calcium channel subunit alpha-1D (CaV1.3) ICDI/IQ interaction
# Experiment: Primary screen for inhibitors of IQ motif and Ca2+-dependent inactivation inhibitor domain binding in CACNA1D, Förster resonance energy transfer in living cells, single-concentration test (AID 743397);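 further: 0% = median of the neutral control wells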
# Conditions: HEK cells, CFP/YFP FRET ICDI-IQ, plate reader, 10 min; at 12.3 µM; hits give high values; percent FRET-ratio fall versus neutral wells
row,SMILES,inhibition
1,Cc1ccc(NS(=O)(=O)c2cc3c(cc2Br)NC(=O)CO3)cc1C,-4.61% (inactive)
2,CCN(CC)CCOCCOc1ccc(Cl)c2ccccc12,-5.65% (inactive)
3,COC(=O)[C@@]12C[C@@H](CC(=O)NCCCCc3ccccc3)C(=O)N(CCc3ccc(OC)c(OC)c3)C1=CCC(C)(C)C2,-8.1% (inactive)
4,O=C(NS(=O)(=O)c1cccs1)[C@H]1O[C@@H](n2ccc(=O)[nH]c2=O)[C@H](O)[C@@H]1O,-3.64% (inactive)
5,COCc1cc(N2CCN(C(=O)OC(C)(C)C)C[C@@H]2C)ccc1N1CCN(Cc2ccccc2)[C@H](C)C1,-8.69% (inactive)
6,CCOC(=O)c1oc2c(CN3CCN(CCO)CC3)c(O)c(CC)cc2c(=O)c1-c1nc2ccccc2s1,37% (active)
7,CC(=O)Nc1ccc(OC(=O)COc2ccc(Br)cc2)cc1,-4.58% (inactive)
8,CC(C)[C@@H](C)/C=C/[C@@H](C)[C@H]1CC[C@@H]2[C@]1(C)CCC1[C@]23C=C[C@]2(C[C@@H](O)CC[C@]12C)N(c1ccc([N+](=O)[O-])cn1)O3 (stereo partly specified),-8.61% (inactive)
9,O=C(N[C@H](C(=O)N1CCC[C@H]1C(=O)NCCc1ccccc1Cl)c1ccccc1)c1ccccc1,-4.64% (inactive)
10,COC(=O)c1cc2c(c3c4ccccc4n(S(=O)(=O)c4cccc(C)c4)c13)C(=O)N(Cc1ccccc1)C2,-4.46% (inactive)
11,COC(=O)C1=C(C)N(Cc2ccccc2C(F)(F)F)C(=NCC2CC2)NC1c1cccc(Cl)c1 (stereo unspecified),-11.5% (inactive)
12,COCCCNC(=O)C[C@H]1C[C@@]2(C(=O)OC)C(=C[C@H](C(C)(C)C)O[C@@H]2C)N(Cc2ccc3c(c2)OCO3)C1=O,-3.83% (inactive)
13,COc1cccc(CNC(=O)[C@H]2CCCN2C(=O)[C@H]2CCCN2C(=O)c2cc(F)cc(F)c2)c1,-7.03% (inactive)
14,CCOC(=O)c1cccc(NC(=O)C2CCCN(S(=O)(=O)c3cnc[nH]3)C2)c1 (stereo unspecified),-9.58% (inactive)
15,CCCCCCCCN1C(=O)[C@@H](CC(=O)NCCCC)C[C@@]2(C(=O)OC)C1=C[C@H](C(C)(C)C)O[C@@H]2C,-9.75% (inactive)
16,COC(=O)c1ccc2ccccc2c1OC1OC(CO)C(O)C(O)C1NC(C)=O (stereo unspecified),-1.34% (inactive)
17,C=CCN=C1NC(c2ccccc2)C(C(=O)OC)=C(C)N1Cc1ccc(C(F)(F)F)cc1 (stereo unspecified),-6.18% (inactive)
18,COC(=O)c1cc2c(c3c4cc(F)ccc4n(S(=O)(=O)c4ccccc4)c13)C(=O)N(Cc1ccccc1OC)C2,-8.18% (inactive)
19,O=C(NN=Cc1ccco1)C(=O)Nc1ccc(Cl)c([N+](=O)[O-])c1,-13% (inactive)
20,COc1ccc(-c2cc(NC=O)c3ncc(-c4cc(OC)c(OC)c(OC)c4)n3c2)c(OC)c1,-3.57% (inactive)
21,COc1ccc(SSc2ccc(OC)cc2C(=O)O)c(C(=O)O)c1,-2.9% (inactive)
